Laboratory results as given in publication PMC5540273 (PLoS ONE, 2017).

Test system: T1, YANK2
T1 construct: gene STK32B
Conditions: concentration: 1 μM, replicates: in singlicate; n = 1
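Also: KINOMEscan kinase panel screen.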

SMILES | %Inh [%]
Nc1ncnc2c1nc(-c1ccccc1)n2-c1ccccc1 [SKF-97293] | 21
NCCCC(NC(=O)c1cc(Br)c(-c2ccnc3[nH]ccc23)s1)c1ccccc1.O=C(O)C(F)(F)F.O=C(O)C(F)(F)F (stereo not shown) [GSK1287544] | 0
CSc1cccc2c(-c3ccncn3)c(-c3ccc(F)cc3)nn12 [GW514786] | 24
CC(C)c1nc(-c2cccc(NS(=O)(=O)c3c(F)cccc3F)c2F)c(-c2ccnc(Nc3ccc(N4CCOCC4)nc3)n2)s1 [GSK2008607] | 48
Cc1cccc(Nc2nc(N[C@H]3CCNC3)ncc2C(N)=O)c1.Cl [GSK2197149] | 0
Nc1ncc(-c2ccc3nccc(-c4ccncc4)c3c2)cc1S(=O)(=O)N1CCOCC1 [GSK1627798] | 0
COc1ccc(CNC(=O)NC2CCN(c3ccnc(Nc4ccc(F)cc4)n3)CC2)cc1 [GSK1379788] | 0
O=C(Nc1n[nH]c2nc(-c3ccc(O)cc3)ccc12)C1CC1 [SB-710363] | 0
CC(C)(C)c1ccc2nccc(Nc3cccc(O)c3)c2c1 [GW856795] | 0
COc1cc(Nc2nccc(-c3c(-c4cccc(NC(=O)c5c(F)cccc5F)c4)nn4ccccc34)n2)cc(OC)c1OC [GSK323521] | 0
O=c1[nH]cc(-c2ccc(N3CCOCC3)cc2)c2sc(-c3cn[nH]c3)cc12 [GSK2276055] | 0
COc1cccc(-c2ccc3c(NC(=O)C4CC4)n[nH]c3n2)c1 [SB-710903] | 2
Nc1ncc(-c2cccnc2)c2scc(-c3ccc4c(c3)CCN4C(=O)Cc3ccccc3)c12 [GSK683281] | 10
